Bioassay records as filed in PubChem.
HCV inhibitor – qHTS Assay for Inhibitors of Hepatitis C Virus (HCV); 3.4% of 340,000 active; Potency, µM (highest dose often 41.8 µM), without a hit: at the highest dose activity change, negative = inhibition, hits mostly inhibitors; Huh7.5.1 HCVcc-Cre infection, luciferase reporter, 44 h; active = well fitted inhibition curve with a large enough effect; inconclusive = small, poorly fitted or top-dose-only effect, or another doubt; inactive = no such curve, though single readings can be large or run the other way; note: potency is the fitted concentration of half-maximal effect
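After 44 h co-culture of compound, cells and HCVcc-Cre (~0.5 moi), substrate is added for 15 min at room temperature and luciferase measured over 15 sec. Cells were seeded at 1,000/well and pre-cultured 4 h.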
FMDV inh – High Throughput Screening for Foot and Mouth Disease Virus Antivirals; FMDV antiviral cell-based qHTS; Potency, µM (highest dose often 57.9 µM), without a hit: at the top dose activity change, negative = inhibition, most hits filed as inhibitors; 1.2% of 410,000 active; calls by dose curve; tested in HEK293T cells; note: read-out not given here; potency is the fitted concentration of half-maximal effect; nearly all actives have a fitted effect of over 45% in size
HCMV inh – qHTS Assay for inhibitors of the human cytomegalovirus (HCMV); AID 1259415, 2018; HFF cells, HCMV-luciferase reporter, 72 h; stronger effect = lower value; activity change, negative = inhibition, % at 57.5 µM; 4.5% of 410,000 active; in the data active = activity change below about -60%; inconclusive = no clear call, values can overlap the other calls; inactive = above about -39%
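Inhibition of viral replication was scored as loss of reporter luminescence in HFFs infected with HCMV-luciferase (MOI 1 PFU/cell) for 72 h; compounds tested at 2 doses, normalized to buffer and Salinomycin controls.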
VACV Venus inh – qHTS for Stage-Specific Inhibitors of Vaccinia Orthopoxvirus: Venus Reporter Primary qHTS; Vaccinia virus Venus reporter expression, fluorescence; Potency, µM (highest dose often 36.5 µM), for inactives: at the top dose activity change, negative = inhibition, hits mostly inhibitors; AID 720580, 2013; 0.46% of 330,000 active; calls by dose curve; tested in A549 cells; note: potency is the fitted concentration of half-maximal effect; nearly all actives have a fitted effect of over 30% in size
VACV mCherry inh – qHTS for Stage-Specific Inhibitors of Vaccinia Orthopoxvirus: mCherry Reporter Primary qHTS; Vaccinia virus mCherry reporter infection, fluorescence; Potency, µM (highest dose often 36.5 µM), for inactives: at the top dose activity change, negative = inhibition, most hits filed as inhibitors; 0.63% of 310,000 active; AID 720579, 2013; calls by dose curve; tested in A549 cells; note: potency is the fitted concentration of half-maximal effect; nearly all actives have a fitted effect of over 35% in size
* = called active by the depositor; i = inactive; u = inconclusive; x = no result given; [ ] = dose if it differs, or a comment. The list is not random: actives were taken first. Their share in the collection is about 7.3%. % is set by controls: 0 for no effect and ±100 for the full control effect.

SMILES	HCV inhibitor	FMDV inh	HCMV inh	VACV Venus inh	VACV mCherry inh
COc1cc(/C=C/C(=O)OCC(=O)N2CCC(C)CC2)ccc1OCC#N	-5%	-6%	-16	x	x
O=C(CCNS(=O)(=O)c1ccc(Br)cc1)N1CCCCCCC1	11%	-21%	-16	-21%	-3%
COc1cc(/C=C/c2ccc3cccc(O)c3n2)c(Br)cc1O	x	x	-98*	x	x
COc1cc(-c2c(OC)cccc2OC)cc2c1OCCN(C(=O)CCC(=O)c1ccc(F)cc1)C2	x	-7%	x	17%	-2%
CC(C)(C)CC(C)(C)N=C1Nc2cc(Cl)c(Cl)cc2N[C@]12C[C@H]1CCCC(=O)N3CC[C@@H](C2)[C@@H]13	x	x	x	-13%	i
Cc1sc2ncnc(N3CCN(Cc4ccccc4)CC3)c2c1-c1ccccc1	u	28µM*	-21	0%	-9%
Cc1nnc(SCC2=C(C(=O)O)N3C(=O)C(NC(=O)Cn4cnnn4)[C@@H]3SC2)s1 (stereo partly specified)	x	0%	x	-9%	-15%
CC(Oc1ccccc1)C(=O)N[C@@H]1C(=O)N2C(C(=O)O)C(C)(C)S[C@H]12 (stereo partly specified)	x	x	x	-9%	i
CCn1c(-c2ccc(N)cc2)nc2ccccc21	10%	16%	161	-14%	i
Cc1c(C(=O)OC2CCCC2)[nH]c2c1C(=O)CC(c1ccco1)C2 (stereo unspecified)	u	u	-95*	u	u
Cc1cccc(NC(=O)c2cc(S(=O)(=O)N3CCc4ccccc43)cn2C)c1C	-13%	-20%	-5	-20%	0%
COC(=O)c1cc2c(-c3ccccc3)cc3ccccn3c-2c1C(=O)OC	1.8µM*	u	-4	12%	x
COc1ccc(Nc2nnc(-c3ccc(C)c(S(N)(=O)=O)c3)c3ccccc23)cc1	x	90%	u	-8%	-23%
COc1cccc(/C=N/NC(=O)C(=O)N/N=C/c2cccc(OC)c2O)c1O	-14%	4%	-28	2%	-7%
CC(C)c1ccc(OCc2ccc(C(=O)O)o2)cc1	21%	10µM*	-10	6%	-14%
O=[N+]([O-])c1c(NCCCO)cc(Sc2nc3ccccc3s2)c2nonc12	-27%	u	x	x	x
COc1ccc(Cl)cc1NC(=O)NCCCl	u	6%	-28	10µM*	x
COc1ccc2c(c1)-c1nc(-n3ncc(C(=O)NCc4cccnc4)c3C3CC3)ncc1CC2	x	u	x	-18%	u
CN(CC(=O)Nc1ccc(S(=O)(=O)N2CCCC2)cc1)Cc1cccc(Cl)c1Cl	-17%	-27%	-40	-23%	-29%
CCOC(=O)c1ccc(N2C(=O)c3[nH]nc(-c4ccc(C)cc4)c3C2c2cccs2)cc1 (stereo unspecified)	x	u	u	-13%	-13%
CC1=CC2OC3CC4OC(=O)C=CC=CC(=O)OCCC(C)C(O)C(=O)OCC2(CC1)C4(C)C31CO1 (stereo unspecified)	x	-22%	-98*	x	x
Cc1ccc(C(=O)O)cc1N1C(=O)c2cccc3c([N+](=O)[O-])ccc(c23)C1=O	u	u	-100*	x	x
C[C@@H]1CN([C@H](C)CO)C(=O)c2c(c3ccccc3n2C)-c2ccccc2CO[C@@H]1CN(C)S(=O)(=O)c1cccs1	x	-24%	-81*	-24%	u
Cc1ccc(C(=O)NC(=S)/C=C2\N(C)c3ccccc3C2(C)C)cc1	11µM*	-27%	-68*	x	x
COc1ccc(-n2c(=O)c3ccc(C(=O)NCc4ccc(C)cc4)cc3n(CC(=O)Nc3cccc(F)c3)c2=O)cc1	x	51%	4	-17%	-18%
SMILES	HCV inhibitor	FMDV inh	HCMV inh	VACV Venus inh	VACV mCherry inh
CC(C)N1C(=O)C(Cc2nc3ccccc3c(=O)n2-c2ccccc2)c2ccccc21 (stereo unspecified)	u	-11%	-72*	-17%	-28%
CC1(C)COC(/C=C/c2cccc([N+](=O)[O-])c2)=N1	u	25µM*	-95*	u	11µM*
Cc1ccc2cc(C3CC(c4ccco4)=NN3S(=O)(=O)c3ccccc3)c(Cl)nc2c1 (stereo unspecified)	-3%	-11%	-80*	x	x
Cc1ccc(C)c(C(=O)CSc2nc3cc(C(=O)NC4CCCC4)ccc3c(=O)n2CC2CCCO2)c1 (stereo unspecified)	x	-27%	6	-12%	-16%
COc1cccc(NC(=O)c2ccccc2NS(C)(=O)=O)c1	-8%	-10%	78	x	x
Cc1ccc(C)c(CN2C(=O)c3ccccc3S(=O)(=O)c3ccc(C(=O)N4CCN(c5ccccc5)CC4)cc32)c1	x	1%	u	-13%	-17%
